For experiment [1], the system named is CRL-7250. Put plainly: Cytotoxic Profiling of Annotated Libraries Using Quantitative High-Throughput Screening (AID 1296008). For max response: % is set by controls: 0 for no effect and ±100 for the full control effect. Note: potency is the fitted concentration of half-maximal effect. The conditions noted are these: Five cell lines viability, CellTiter-Glo ATP luminescence, 48-72 h; max response: active compounds read low. The method in brief: (§1)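 Cells exposed to compounds for 48 or 72 hr at 37 degrees Celsius. Viability read as ATP-coupled luminescence with CellTiter-Glo after 10 min at room temperature.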

For experiment [2], the system named is HEK293. Described as above. The conditions noted are these: Five cell lines viability, CellTiter-Glo ATP luminescence, 48-72 h; max response: active compounds read low. The method in brief:
as §1
A general note: ATP-based viability assays read luminescence as a measure of living cells.

The test system of experiment [3] is HaCat. The experiment is described as above. The conditions noted are these: Five cell lines viability, CellTiter-Glo ATP luminescence, 48-72 h; max response: active compounds read low. The essentials: as §1
Experiment [4] concerns KB-3-1. The description is as above. The conditions noted are these: Five cell lines viability, CellTiter-Glo ATP luminescence, 48-72 h; max response: active compounds read low. The method in brief:
as §1

Experiment [5] has as its system NIH3T3. The experiment is described as above. The conditions noted are these: Five cell lines viability, CellTiter-Glo ATP luminescence, 48-72 h; max response: active compounds read low. The method in brief: as §1
Experiment [6] relates to HACAT. Put plainly: qHTS assay to identify novel small-molecules to repurpose for Merkel cell carcinoma treatment (AID 1296009). The conditions noted are these: MCC and control cell lines, CellTiter-Glo viability, 72 h; at 44.8 µM (top of the series) unless noted. The essentials: (§2)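 CellTiter-Glo luminescence after 72 hr compound exposure at 37 degree celsius gave cell viability. Libraries NPC and MIPE were run as 8- and 11-point dose responses; RLUs normalized to DMSO (negative) and no-cell (cytotoxicity) controls.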
On the technique in general: Quantitative high-throughput screening tests each substance at several concentrations.

Experiment [7] relates to CRL-7250. The description is as above. The conditions noted are these: MCC and control cell lines, CellTiter-Glo viability, 72 h; at 44.8 µM (top of the series) unless noted. The method in brief: as §2
For experiment [8], the system named is HEK293T. The experiment is described as above. The conditions noted are these: MCC and control cell lines, CellTiter-Glo viability, 72 h; at 44.8 µM (top of the series) unless noted. The essentials:
as §2

For experiment [9], the system named is W2. The experiment can be described thus: qHTS profiling for inhibitors of Plasmodium falciparum proliferation (AID 504749).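 Note: 0% = DMSO vehicle and full inhibition = artemisinin control.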 The conditions noted are these: P. falciparum in erythrocytes, SYBR Green DNA, 72 h; series mostly up to 28.7 µM. The method in brief:
(§3)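 SYBR Green fluorescence (ex 485 nm, em 535 nm) reports parasite DNA after 72 h compound exposure of infected red cells at 0.3% parasitemia, 2.5% hematocrit; signal normalized to 0.29 uM artemisinin and vehicle wells.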

The test system of experiment [10] is TAB165. The description is as above. The conditions noted are these: P. falciparum in erythrocytes, SYBR Green DNA, 72 h; series mostly up to 28.7 µM. The essentials: as §3

Several values for one entry are separate records, joined by “and”; a condition that tells them apart may be missing. Equal entries are not always repeated. Records with an inconclusive call do not appear. Unmarked numbers belong to inactive results. Activity calls are given as the source filed them. Calls come from the whole dose curve; as a rule, active = well fitted inhibition curve with a large enough effect; inconclusive = small, poorly fitted or top-dose-only effect; inactive = flat fitted curve, though single readings scatter.

The record followed here is PubChem BioAssay (NCATS).
Note: nearly all actives have a fitted effect of over 60% in size.

Turning to `C[C@]12Cc3cn[nH]c3C[C@@H]1CC[C@@H]1[C@H]2CC[C@@]2(C)[C@H]1CC[C@]2(C)O`, the max response in experiment [1] was 3.97%; in experiment [2], -21.8%; in experiment [4], -0.691%; in [5], -12.4%. Further, the compound was classed as inactive in experiment [3] and in [6].

Regarding `CC(C)N[C@@H]1CCn2c(=O)[nH]c3cccc(c32)[C@@H]1O`, the compound was called inactive in experiment [1] and in experiment [7]. The max response is 2.71% in experiment [2], -2.4% in [3], 6.91% in experiment [4] and -1.8% in experiment [5].

For the compound `C[C@@H]1[C@H](O)[C@@H](C)C=CC=CCCC=CC=CC=CC=C[C@H](O[C@H]2O[C@@H](C)[C@H](O)[C@@H](N)[C@@H]2O)CC2O[C@](O)(C[C@@H](O)[C@H](O)CC[C@@H](O)C[C@@H](O)C[C@@H](O)CC(=O)O[C@H]1C)C[C@H](O)[C@H]2C(=O)O`, the max response was 4.08% in [1], 2.42% in experiment [2] and -3.28% in experiment [5]. Also, the outcome in experiment [3], in experiment [4] and in experiment [6] was inactive.

With `O=C1C(I)=CC(=C(c2cc(I)c(O)c(I)c2)c2ccccc2C(=O)O)C=C1I`, the call in experiment [1], in [3], in [5], in experiment [7] and in [6] was inactive. In addition, the max response in experiment [2] was -13.3%; in [4], -3.52% and 5.85%.

In the case of `CC[C@@H](C(N)=O)N1CCCC1=O`, the max response in experiment [1] was 0.0308%; in [4] it was 6.38%; in experiment [5], 1.04%. Moreover, the compound was called inactive in [2], in experiment [3], in experiment [6] and in experiment [8].

With `COc1cccc2c1[C@]13CCN(CC4CC4)[C@H](C2)[C@]1(OC)CCC(=O)C3`, the call in [1], in experiment [2], in experiment [3], in experiment [7], in experiment [6] and in experiment [8] was inactive. The max response in experiment [4] is 7.72%; in experiment [5], 3.8%.

On to `CCCCC(CC)COC(=O)c1ccccc1C(=O)OCC(CC)CCCC` (stereo not given), for which the max response in experiment [1] was -5.66%; in experiment [4] it was -15.4%; in experiment [5] it was -8.2%. Moreover, the compound was called inactive in [2] and in experiment [3]. Also, the outcome in experiment [6] and in [8] was “inactive [at 92 µM]” throughout.

Consider `CC1=NN=C(c2ccc(N)cc2)c2cc3c(cc2C1)OCO3`, for which the compound was called inactive in experiment [1], in [4], in [5] and in experiment [7]. Further, the figures for the max response in experiment [2] and in experiment [3] were 3.46% and -15.7%, respectively.

With `NC1=NC(=O)N2CC12` (stereo not given), the values for the Potency in [1] and in experiment [2] were 11.8 µM (active) and 8.33 µM (active), respectively. In addition, the compound was called inactive in experiment [3], in experiment [5] and in experiment [6]. The max response in experiment [4] is 6.64%.

As for `Clc1ccccc1C(c1ccccc1)(c1ccccc1)n1cccn1`, the outcome in experiment [1], in [5] and in experiment [7] was inactive. The figures for the max response in experiment [2], in experiment [3] and in [4] were -5.51%, -3.22% and 9.15%, respectively.

Consider `CC[N+]1(CCOC(=O)C(O)(c2ccccc2)c2ccccc2)CCCCC1`, for which the Potency entry in experiment [9] was “inactive”. Further, the max response in [1] is -4.52%; in [4], 1.27%. Besides, the compound was classed as inactive in [2], in experiment [3], in experiment [5], in [6] and in experiment [8].

For `CCOC(=O)c1cncn1[C@H](C)c1ccccc1`, the results for the max response in [1] and in experiment [4] were 2.73% and 6.23%, respectively. In addition, the compound was called inactive in experiment [2], in experiment [3], in experiment [5], in [6] and in [8].

In the case of `C[C@H]([C@H](O)CCC(C)(C)O)[C@H]1CC[C@@]2(O)C3=CC(=O)[C@@H]4C[C@@H](O)[C@@H](O)C[C@]4(C)[C@@H]3CC[C@]12C`, the max response in [1] is -2.7%; in experiment [4] it was -1.89%. Besides, the compound was classed as inactive in experiment [2], in [3], in experiment [5], in experiment [6] and in experiment [8].

In the case of `C1=C2CCCN[C@H]2[C@@H]2C[C@H]1[C@@H]1CCCCN1C2`, the max response in experiment [1] was -2.39%; in experiment [2], 0.094%; in experiment [4], 9.36%. The compound was classed as inactive in [3], in experiment [5] and in [6].

For the compound `COC(=O)[C@@H](N)CCCN=C(N)N[N+](=O)[O-]`, the Potency result in [10] and in experiment [9] was “inactive” throughout. Besides, the outcome in experiment [1] and in experiment [7] was inactive. Besides, the max response in [2] was 0.845%; in [3] it was -4.22%; in [4], 9.25%; in experiment [5], 1.58%.

Take `O=c1cccc2n1CC1CNC[C@H]2C1`: the max response was -0.274% in [1], -2.71% in experiment [2], -12.2% in [3] and -3.34% in experiment [5]. In addition, the compound was classed as inactive in [4].

In the case of `O=C(Oc1ccc([N+](=O)[O-])cc1)N1CCN(Cc2cccc(Oc3ccccc3)c2)CC1`, the max response in experiment [1] is -6.9% and 1.64%; in experiment [2], 1.27%; in experiment [3], 0.717% and -5.04%; in experiment [4] it was -6.21% and -13.5%; in experiment [5], 0.403%. Further, in [5], the compound was called inactive.

In the case of `CC(C)(C)[C@]1(O)C[C@@H]2OC(=O)C[C@@]23C(=O)O[C@@H]2OC(=O)[C@H](O)C213` (stereo not given in full), the max response in [1] is 2.16%. Besides, the compound was called inactive in experiment [2], in experiment [3], in experiment [4], in experiment [5], in experiment [6] and in experiment [8].

For the compound `O=c1[nH]c2ccccc2n1C1CCN(Cc2ccc(-c3[nH]c4cc5ncnc5cc4nc3-c3ccccc3)cc2)CC1`, the result in [1], in experiment [4] and in experiment [7] was inactive. In [2], the Potency is 18.7 µM (active). The max response in experiment [3] is 0.8%; in [5], -3.31%.
